Records with an inconclusive call do not appear. The source made the active and inactive calls. Unless noted, calls follow the shape of the full dose curve.
Legend:
[1] = molecular target: Lysosomal acid glucosylceramidase (Homo sapiens) (UniProt P04062); experiment: Glucocerebrosidase-p2 (AID 348; in the data active = potency below about 10 µM; also: potency is read from the fitted curve at half-maximal effect); settings: purified GBA, blue fluorogenic substrate, 40 min
Outline: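 Normal human glucocerebrosidase (0.2 nM) with blue fluorogenic substrate (80 uM final) in citrate/phosphate pH 5.9 with 10mM sodium taurocholate, 0.01% tween-20; 40 min RT, NaOH/glycine stop; fluorescence Ex 365/Em 440; AC50 from a titration from 0.6 nM upwards.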

[2] = AP1 Signaling Pathway (AID 357; active = well fitted curve in either direction with a large enough effect, not every such curve was filed as active;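 also: ME-180 reporter cells stimulated with EGF at its EC50 level; % is scaled to controls: 0 for no effect and ±100 for the full control effect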); settings: ME-180 AP-1-bla reporter, EGF-induced, beta-lactamase ratio, 5 h; at 7.69 µM (top of the series) unless noted
Outline: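 AP-1-bla ME-180 cells, Opti-MEM + 0.5% dialyzed FBS, plated overnight 37 °C. Cpd titration + EC50 EGF, 5 h 37 °C. CCF4 2.5 h RT; ex 405, em 460/530 ratio → %activity, AC50.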

[3] = molecular target: Cytochrome P450 1A2 (Homo sapiens) (UniProt P05177); experiment: p450-cyp1a2 (AID 410); settings: recombinant CYP1A2, luciferin-ME demethylation, luminescence; series mostly up to 57 µM; also: potency is read from the fitted curve at half-maximal effect;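 as to activity change, negative = inhibition: -100% = full effect of reference inhibitor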
Cytochrome P450 1A2 (Homo sapiens), sequence (P05177 whole entry, looked up): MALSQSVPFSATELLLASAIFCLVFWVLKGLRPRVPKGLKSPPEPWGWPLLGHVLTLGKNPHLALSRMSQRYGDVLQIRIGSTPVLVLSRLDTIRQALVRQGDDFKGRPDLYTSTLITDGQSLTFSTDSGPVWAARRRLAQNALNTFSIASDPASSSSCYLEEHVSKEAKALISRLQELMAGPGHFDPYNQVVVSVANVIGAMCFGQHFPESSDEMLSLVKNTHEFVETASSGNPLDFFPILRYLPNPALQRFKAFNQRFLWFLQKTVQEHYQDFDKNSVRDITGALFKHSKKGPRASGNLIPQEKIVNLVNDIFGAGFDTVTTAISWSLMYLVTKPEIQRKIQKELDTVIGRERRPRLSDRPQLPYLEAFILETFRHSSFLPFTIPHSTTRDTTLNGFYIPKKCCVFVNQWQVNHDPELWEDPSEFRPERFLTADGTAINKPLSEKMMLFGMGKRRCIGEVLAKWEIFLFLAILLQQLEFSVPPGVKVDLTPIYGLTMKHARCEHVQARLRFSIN
Outline: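 O-Demethylation of luciferin 6' methyl ether by human CYP1A2 is monitored as luciferase luminescence. Substrate sits at Km (100uM); enzyme is 20nM. Values are scaled to 57 uM furafylline as maximal inhibition.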

[4] = Stat Signaling Pathway (AID 446; active = well fitted curve in either direction with a large enough effect, not every such curve was filed as active;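 also: ME-180 cervical cancer cells given 40 pM IL-6 alongside compound; SIE-controlled beta-lactamase reporter measured as 460/530 nm FRET emission ratio; % is scaled to controls: 0 for no effect and ±100 for the full control effect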); settings: ME-180 SIE beta-lactamase reporter, IL-6 stimulated, 5 h; at 7.69 µM (top of the series) unless noted
Outline: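 Normalization used AC90 stimulation (300 pM IL-6) and AC90 inhibition (125 nM pan-JAK inhibitor at 40 pM IL-6). The underlying signal is SIE-driven beta-lactamase in ME-180 cells after 5 h IL-6 exposure with compound.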

[5] = molecular target: Glucocorticoid receptor (Homo sapiens) (UniProt P04150); experiment: GR-EFC Redistribution (AID 451); settings: CHO-K1 GR-EFC translocation, beta-gal luminescence, 2 h; also: potency is read from the fitted curve at half-maximal effect
Glucocorticoid receptor (Homo sapiens), sequence (P04150 whole entry, looked up, the tested form may be a part): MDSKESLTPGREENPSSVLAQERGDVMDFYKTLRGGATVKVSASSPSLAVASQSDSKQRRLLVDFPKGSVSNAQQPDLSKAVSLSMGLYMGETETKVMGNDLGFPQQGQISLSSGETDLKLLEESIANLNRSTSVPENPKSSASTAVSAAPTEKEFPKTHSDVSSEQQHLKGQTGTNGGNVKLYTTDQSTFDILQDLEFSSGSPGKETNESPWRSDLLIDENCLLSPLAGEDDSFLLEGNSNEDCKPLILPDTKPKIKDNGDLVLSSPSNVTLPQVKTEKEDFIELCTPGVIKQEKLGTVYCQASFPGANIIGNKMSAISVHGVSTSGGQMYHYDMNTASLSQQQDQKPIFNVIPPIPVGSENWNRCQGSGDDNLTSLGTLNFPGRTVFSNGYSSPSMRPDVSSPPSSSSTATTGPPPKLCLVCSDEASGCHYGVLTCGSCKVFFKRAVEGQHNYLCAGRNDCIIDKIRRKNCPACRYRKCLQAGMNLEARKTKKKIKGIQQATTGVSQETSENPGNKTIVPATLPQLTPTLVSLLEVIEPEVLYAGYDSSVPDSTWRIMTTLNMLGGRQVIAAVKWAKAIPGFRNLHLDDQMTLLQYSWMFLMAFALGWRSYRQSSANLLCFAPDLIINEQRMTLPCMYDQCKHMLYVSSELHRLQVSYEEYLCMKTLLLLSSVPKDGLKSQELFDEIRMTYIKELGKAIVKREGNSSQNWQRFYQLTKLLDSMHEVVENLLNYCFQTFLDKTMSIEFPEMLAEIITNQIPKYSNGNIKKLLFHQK
Outline: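 CHO-K1 cells stably expressing nuclear-localized β-gal enzyme acceptor and GR fused C-terminally to the enzyme donor fragment; ligand-driven nuclear translocation restores β-gal by complementation. Compounds titrated up to 46 uM final, 2 h at 37 °C; luminescence read.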

[6] = molecular target: Mitogen-activated protein kinase 10 (Mus musculus) (UniProt Q61831); experiment: JNK3 AlphaScreen Assay (AID 530; active = well fitted curve in either direction with a large enough effect, not every such curve was filed as active;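 also: kinase came from lysate of stimulated human HepG2 cells; signal reports phosphorylation of biotinylated GST-cJun 1-79 at Ser73 with 10 µM ATP; % is scaled to controls: 0 for no effect and ±100 for the full control effect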); settings: JNK3 lysate, c-Jun phosphorylation; series mostly up to 57.1 µM
Outline: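 Phosphorylation of biotinylated GST-cJun(1-79) at Ser73 is measured by AlphaScreen proximity luminescence. Enzyme is JNK3 in HepG2 lysates activated with interleukin-1beta and tumor necrosis factor alpha; ATP is 10 uM final.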

[7] = molecular target: 3',5'-cyclic-AMP phosphodiesterase 4B (Homo sapiens) (UniProt Q07343); experiment: qHTS Assay for Inhibitors of PDE-IV (AID 607; active = well fitted activation curve with a large enough effect in the main read-out, with a control signal flat, not every such curve was filed as active; also: % of control where 0% means no effect); settings: HEK293 ACTOne CNG channel cells, membrane potential fluorescence; series mostly up to 22.9 µM
3',5'-cyclic-AMP phosphodiesterase 4B (Homo sapiens), sequence (Q07343 whole entry, looked up): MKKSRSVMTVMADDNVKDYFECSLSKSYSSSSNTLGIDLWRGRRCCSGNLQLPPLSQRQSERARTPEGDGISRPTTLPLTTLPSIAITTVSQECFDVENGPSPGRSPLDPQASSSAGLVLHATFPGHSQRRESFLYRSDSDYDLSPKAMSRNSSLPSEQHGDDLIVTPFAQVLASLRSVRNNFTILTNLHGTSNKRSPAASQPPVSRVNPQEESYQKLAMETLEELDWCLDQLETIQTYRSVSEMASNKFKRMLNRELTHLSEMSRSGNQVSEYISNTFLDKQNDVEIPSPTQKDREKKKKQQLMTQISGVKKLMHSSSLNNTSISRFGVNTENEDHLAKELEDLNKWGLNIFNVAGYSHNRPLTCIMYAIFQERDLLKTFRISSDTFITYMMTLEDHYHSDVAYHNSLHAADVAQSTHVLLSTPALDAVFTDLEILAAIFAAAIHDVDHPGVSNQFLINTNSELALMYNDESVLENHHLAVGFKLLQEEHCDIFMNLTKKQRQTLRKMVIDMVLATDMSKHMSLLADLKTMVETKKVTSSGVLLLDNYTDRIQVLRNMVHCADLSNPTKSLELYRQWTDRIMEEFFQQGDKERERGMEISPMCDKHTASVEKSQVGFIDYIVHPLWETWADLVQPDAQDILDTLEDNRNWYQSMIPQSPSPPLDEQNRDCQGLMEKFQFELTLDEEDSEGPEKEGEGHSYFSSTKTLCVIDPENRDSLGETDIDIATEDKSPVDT
Outline: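 HEK293 ACTOne cells with CNG channel (1000/well), endogenous PDE4; membrane potential dye, compounds up to 22.9 uM final. Fluorescence Ex 535/Em 590; RO 20-1724 (100 uM final) as reference.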

[8] = molecular target: Cytochrome P450 3A4 (Homo sapiens) (UniProt P08684); experiment: qHTS Assay for Inhibitors and Substrates of Cytochrome P450 3A4 (AID 884; active = well fitted curve in the direction sought with a large enough effect; an effect the other way counts as inactive or inconclusive; also: nearly all actives have a fitted effect of over 50% in size; also: potency is read from the fitted curve at half-maximal effect); settings: recombinant CYP3A4, Luciferin-PPXE luminescence; series mostly up to 57.1 µM
Cytochrome P450 3A4 (Homo sapiens), sequence (P08684 whole entry, looked up): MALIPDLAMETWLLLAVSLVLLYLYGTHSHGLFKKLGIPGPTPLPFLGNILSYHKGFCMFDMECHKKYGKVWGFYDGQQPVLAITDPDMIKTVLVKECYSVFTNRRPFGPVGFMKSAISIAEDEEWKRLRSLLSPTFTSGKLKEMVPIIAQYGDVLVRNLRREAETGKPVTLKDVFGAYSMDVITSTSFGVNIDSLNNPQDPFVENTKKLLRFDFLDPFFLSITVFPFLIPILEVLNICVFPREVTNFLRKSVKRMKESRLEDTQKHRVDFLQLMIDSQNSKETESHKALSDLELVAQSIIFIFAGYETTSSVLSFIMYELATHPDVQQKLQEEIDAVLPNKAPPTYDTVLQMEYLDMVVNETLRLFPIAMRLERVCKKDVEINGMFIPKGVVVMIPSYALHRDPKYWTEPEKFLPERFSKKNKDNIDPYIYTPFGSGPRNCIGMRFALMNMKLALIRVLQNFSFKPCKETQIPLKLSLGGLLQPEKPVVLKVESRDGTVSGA
Outline: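 Luminescent readout of luciferin produced by CYP3A4 (20 nM) dealkylation of Luciferin-PPXE, 25 uM (its KM). NADPH-driven reaction ran 60 min at RT after 10 min compound preincubation; data scaled to 57 uM ketoconazole as 100% inhibition.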

[9] = molecular target: Cytochrome P450 3A4 (Homo sapiens) (UniProt P08684); experiment: qHTS Assay for Activators of Cytochrome P450 3A4 (AID 885; active = well fitted curve in the direction sought with a large enough effect; an effect the other way counts as inactive or inconclusive; also: nearly all actives have a fitted effect of over 65% in size); settings: recombinant CYP3A4, Luciferin-PPXE luminescence, 60 min; series mostly up to 57.1 µM
Outline: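 Human CYP3A4 dealkylates Luciferin-PPXE to luciferin, which luciferase detection converts to light. Substrate was at its KM (25uM), buffer 200mM KPO4, reaction 60 min at RT.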

[10] = qHTS Assay for Lipid Storage Modulators (AID 1519); settings: Drosophila S3 cells, BODIPY lipid droplet/cell ratio, laser cytometry, cells loaded with oleic acid; for activity change, negative = inhibition: at 57.5 µM (top of the series)
Outline: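 Cells seeded at 5,000 per well were treated with compounds over a concentration series and loaded with oleic acid (400 uM, as added). Lipid droplet fluorescence (488 nm excitation, 500-530 nm channel) was read by laser-scanning cytometry and normalized to 20 uM Triacsin C.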

[11] = Primary qHTS for small molecule stabilizers of the endoplasmic reticulum resident proteome: Secreted ER Calcium Modulated Protein (SERCaMP) assay (AID 1508630; active = well fitted curve in the direction sought with a large enough effect; an effect the other way counts as inactive or inconclusive; also: % is scaled to controls: 0 for no effect and ±100 for the full control effect); settings: SH-SY5Y GLuc-SERCaMP (Gaussia luciferase released on ER calcium loss) secretion, thapsigargin, luminescence; series mostly up to 38.4 µM
Outline: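 The SH-SY5Y reporter protocol was run at 3 concentrations up to 38.3 uM (primary) or 11 concentrations (follow-up): 16 h compound, 100 nM thapsigargin for 4 h, then extracellular luciferase luminescence.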

[12] = molecular target: Cytochrome P450 2C9 (Homo sapiens) (UniProt P11712); experiment: qHTS Assay for Inhibitors and Substrates of Cytochrome P450 2C9 (AID 883; active = well fitted curve in the direction sought with a large enough effect; an effect the other way counts as inactive or inconclusive; also: nearly all actives have a fitted effect of over 60% in size; also: potency is read from the fitted curve at half-maximal effect); settings: recombinant CYP2C9, luciferin-H luminescence, 60 min; series mostly up to 57.1 µM
Cytochrome P450 2C9 (Homo sapiens), sequence (P11712 whole entry, looked up): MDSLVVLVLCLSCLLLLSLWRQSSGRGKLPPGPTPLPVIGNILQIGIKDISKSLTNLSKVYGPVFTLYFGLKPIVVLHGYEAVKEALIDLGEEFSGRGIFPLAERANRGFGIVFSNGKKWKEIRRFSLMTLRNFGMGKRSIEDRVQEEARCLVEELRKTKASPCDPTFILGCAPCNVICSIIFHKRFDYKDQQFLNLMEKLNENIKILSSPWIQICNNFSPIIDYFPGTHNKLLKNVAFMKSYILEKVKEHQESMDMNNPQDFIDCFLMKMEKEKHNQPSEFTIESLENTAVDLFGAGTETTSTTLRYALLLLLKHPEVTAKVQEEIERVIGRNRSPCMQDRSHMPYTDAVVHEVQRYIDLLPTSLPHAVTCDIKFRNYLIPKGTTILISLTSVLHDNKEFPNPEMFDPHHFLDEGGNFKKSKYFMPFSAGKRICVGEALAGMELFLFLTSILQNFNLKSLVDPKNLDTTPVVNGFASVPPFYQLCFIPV
Outline: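 A luminogenic readout tracked human CYP2C9 (10nM) converting deoxyluciferin (100uM, at KM) in 25mM KPO4 during 60 min at 37C with regenerated NADPH. Values normalized to 57uM sulphaphenazole as complete inhibition.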

[13] = molecular target: Cytochrome P450 2C19 (Homo sapiens) (UniProt P33261); experiment: qHTS Assay for Inhibitors and Substrates of Cytochrome P450 2C19 (AID 899; active = well fitted curve in the direction sought with a large enough effect; an effect the other way counts as inactive or inconclusive; also: nearly all actives have a fitted effect of over 60% in size; also: potency is read from the fitted curve at half-maximal effect); settings: recombinant CYP2C19, luciferin-H EGE luminescence; series mostly up to 57.1 µM
Cytochrome P450 2C19 (Homo sapiens), sequence (P33261 whole entry, looked up): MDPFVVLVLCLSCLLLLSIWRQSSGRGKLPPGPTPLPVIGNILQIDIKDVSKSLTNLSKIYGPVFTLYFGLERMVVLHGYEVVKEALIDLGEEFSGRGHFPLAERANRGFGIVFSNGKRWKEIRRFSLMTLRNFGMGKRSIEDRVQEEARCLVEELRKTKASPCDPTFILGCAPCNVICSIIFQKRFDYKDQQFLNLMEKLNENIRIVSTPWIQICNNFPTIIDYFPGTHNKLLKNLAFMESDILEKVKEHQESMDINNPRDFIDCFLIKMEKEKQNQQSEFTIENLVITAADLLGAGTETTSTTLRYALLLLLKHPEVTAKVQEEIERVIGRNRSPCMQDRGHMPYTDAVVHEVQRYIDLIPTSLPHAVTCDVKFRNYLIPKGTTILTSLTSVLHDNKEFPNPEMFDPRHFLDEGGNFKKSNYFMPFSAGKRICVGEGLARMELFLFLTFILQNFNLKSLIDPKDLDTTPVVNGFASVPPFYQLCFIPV
Outline: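 NADPH-dependent conversion of Luciferin-H EGE (10uM, at KM) by 5nM enzyme in 50mM KPO4, 60 min at 37C following 10 min compound preincubation. Stopped with luciferin detection buffer; luminescence read after 20 min.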

[14] = molecular target: Cytochrome P450 2D6 (Homo sapiens) (UniProt P10635); experiment: qHTS Assay for Inhibitors and Substrates of Cytochrome P450 2D6 (AID 891; active = well fitted curve in the direction sought with a large enough effect; an effect the other way counts as inactive or inconclusive; also: potency is read from the fitted curve at half-maximal effect; nearly all actives have a fitted effect of over 60% in size); settings: recombinant CYP2D6, luciferin-ME EGE luminescence; series mostly up to 57.1 µM
Cytochrome P450 2D6 (Homo sapiens), sequence (P10635 whole entry, looked up): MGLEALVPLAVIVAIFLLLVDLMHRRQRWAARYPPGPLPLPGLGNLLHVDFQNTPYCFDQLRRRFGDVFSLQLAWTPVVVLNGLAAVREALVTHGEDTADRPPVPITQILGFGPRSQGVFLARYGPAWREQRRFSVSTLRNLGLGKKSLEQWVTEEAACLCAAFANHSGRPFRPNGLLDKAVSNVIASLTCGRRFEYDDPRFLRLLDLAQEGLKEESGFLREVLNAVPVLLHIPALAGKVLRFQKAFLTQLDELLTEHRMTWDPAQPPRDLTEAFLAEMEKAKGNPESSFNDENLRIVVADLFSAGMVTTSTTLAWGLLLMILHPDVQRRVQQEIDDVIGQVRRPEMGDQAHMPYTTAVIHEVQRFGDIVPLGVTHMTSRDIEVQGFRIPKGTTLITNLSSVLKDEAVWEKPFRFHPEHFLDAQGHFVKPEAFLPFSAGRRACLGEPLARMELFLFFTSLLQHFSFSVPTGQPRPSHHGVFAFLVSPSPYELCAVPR
Outline: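 Luminescent read-out of luciferin formed by 5 nM human CYP2D6 demethylating 30 uM Luciferin-ME EGE (Km level) over 60 min at room temperature after NADPH regeneration addition. Data normalized to full inhibition by 1.43 uM quinidine.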

[15] = qHTS Assay for Identification of Small Molecule Agonists for Hypoxia Response Element Signaling Pathway (AID 914; active = well fitted activation curve with a large enough effect in the signal ratio, with a control signal flat, not every such curve was filed as active; the % refers to the signal ratio; also: % of control where 0% means no effect); settings: ME-180 (cervical carcinoma) HRE-bla reporter, beta-lactamase ratio, CoCl2, 17 h; activation: stronger effect = higher value
Outline: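 HRE-bla ME-180 assay for agonist-like enhancement of an EC50 CoCl2 stimulus: 17 h at 37 degrees Celsius, CCF4 for 2.5 h, ratiometric 460/530 nm signal converted to %Activity and fitted to AC50.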

[16] = measured here: cell count channel max response
[17] = measured here: lipid channel max response

Lysosomal acid glucosylceramidase (Homo sapiens), sequence (P04062 whole entry, looked up): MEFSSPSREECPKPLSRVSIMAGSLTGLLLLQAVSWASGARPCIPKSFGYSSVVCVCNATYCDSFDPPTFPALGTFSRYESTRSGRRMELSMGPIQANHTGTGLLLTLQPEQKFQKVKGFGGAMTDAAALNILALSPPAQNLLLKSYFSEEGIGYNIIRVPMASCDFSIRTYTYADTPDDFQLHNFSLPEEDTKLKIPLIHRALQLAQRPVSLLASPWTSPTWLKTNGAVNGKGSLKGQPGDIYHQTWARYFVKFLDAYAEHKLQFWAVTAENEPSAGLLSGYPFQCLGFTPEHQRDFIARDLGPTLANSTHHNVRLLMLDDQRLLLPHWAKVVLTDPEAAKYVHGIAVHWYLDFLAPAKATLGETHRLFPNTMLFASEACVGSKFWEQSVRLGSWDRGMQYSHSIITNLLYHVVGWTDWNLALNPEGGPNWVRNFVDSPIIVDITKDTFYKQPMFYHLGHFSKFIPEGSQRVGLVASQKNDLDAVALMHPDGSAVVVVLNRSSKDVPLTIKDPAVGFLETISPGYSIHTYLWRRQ

O=C(c1cccc(F)c1)N1CCC[C@@]2(CCN(c3ccccc3)C2)C1
active: Potency [8] 6.31 µM
8.88%: max response [10, 16]
15.7%: max response [10, 17]
inactive: Potency [1] > 11.4 µM | activity change, negative = inhibition [2] -6.87% | Potency [3] | activity, negative = inhibition [4] -5.23% | Potency [5] > 46 µM | Potency [6] | Potency [7] | Potency [9] | activity change, negative = inhibition [10] 4.17% | outcome [11]

Cn1cccc1C(=O)N1CCC2(CC1)CN(c1ccccn1)C2
13.8%: max response [10, 17]
7.05%: max response [10, 16]
inactive: Potency [1] > 11.4 µM | activity change, negative = inhibition [2] 2.02% | Potency [3] | activity, negative = inhibition [4] -6.36% | Potency [5] > 46 µM | Potency [6] | Potency [7] | Potency [8] | activity change, negative = inhibition [10] 5.7% | outcome [11]

Cn1cccc1C(=O)N1CCC2(CC1)CCN(C(c1ccccc1)c1ccccc1)CC2
11.8%: max response [10, 16]
active: Potency [3] 5.01 µM
inactive: Potency [1] > 11.4 µM | activity change, negative = inhibition [2] -3.6% | activity, negative = inhibition [4] -4.66% | Potency [5] > 46 µM | Potency [6] | Potency [7] | Potency [8] | activity change, negative = inhibition [10] -19.5% | outcome [11]
-8.47%: max response [10, 17]

O=S(=O)(c1ccccc1)N1CCC2(CC1)CN(c1ccccn1)C2
-4.86%: max response [10, 16]
-8.67%: max response [10, 17]
inactive: Potency [1] > 11.4 µM | activity change, negative = inhibition [2] 16% | Potency [3] | activity, negative = inhibition [4] -15% | Potency [5] > 46 µM | Potency [6] | Potency [7] | Potency [9] | activity change, negative = inhibition [10] -4.43% | outcome [11]

Cn1cccc1C(=O)N1CCC2(CCCN(Cc3ccc(C#N)cc3)C2)CC1
inactive: Potency [1] > 11.4 µM | activity change, negative = inhibition [2] 10.6% | activity, negative = inhibition [4] -1.12% | Potency [5] > 46 µM | Potency [6] | Potency [7] | Potency [9] | activity change, negative = inhibition [10] 1.29% | outcome [11]
18.2%: max response [10, 17]
active: Potency [3] 12.6 µM
17.2%: max response [10, 16]

CN1CC[C@@]2(CCCN(C(=O)c3cc(C(F)(F)F)cc(C(F)(F)F)c3)C2)C1
2.81%: max response [10, 17]
inactive: Potency [1] > 11.4 µM | activity change, negative = inhibition [2] -0.328% | Potency [3] | activity, negative = inhibition [4] 13.1% | Potency [5] > 46 µM | Potency [6] | Potency [7] | Potency [9] | activity change, negative = inhibition [10] 1.24% | outcome [11]
-1.13%: max response [10, 16]

N#Cc1ccc(CN2CCCC3(CCN(C(=O)c4ccncc4)CC3)C2)cc1
7.34%: max response [10, 17]
4.42%: max response [10, 16]
inactive: Potency [1] > 11.4 µM | activity change, negative = inhibition [2] -16.7% | Potency [3] | activity, negative = inhibition [4] 1.22% | Potency [5] > 46 µM | Potency [6] | Potency [7] | Potency [12] | Potency [9] | Potency [13] | activity change, negative = inhibition [10] 2.04% | outcome [11]

CC(C)CN1CCCC2(CCN(C(=O)c3cccn3C)CC2)C1
26.5%: max response [10, 17]
inactive: Potency [1] > 11.4 µM | activity change, negative = inhibition [2] -3.67% | Potency [3] | activity, negative = inhibition [4] 12.4% | Potency [5] > 46 µM | Potency [6] | Potency [7] | Potency [9] | activity change, negative = inhibition [10] 6.1% | outcome [11]
16.8%: max response [10, 16]

CC(C)CN1CCCC2(CCN(S(=O)(=O)c3ccccc3)CC2)C1
15.5%: max response [10, 17]
inactive: Potency [1] > 11.4 µM | activity change, negative = inhibition [2] 1.33% | Potency [3] | activity, negative = inhibition [4] 0.203% | Potency [5] > 46 µM | Potency [6] | Potency [7] | Potency [9] | activity change, negative = inhibition [10] 2.73% | outcome [11]
12.5%: max response [10, 16]

O=C(c1ccncc1)N1CCC2(CC1)CN(Cc1cc(C(F)(F)F)cc(C(F)(F)F)c1)C2
inactive: Potency [1] > 11.4 µM | activity change, negative = inhibition [2] -5.95% | Potency [3] | activity, negative = inhibition [4] -8.98% | Potency [5] > 46 µM | Potency [6] | Potency [7] | Potency [9] | activity change, negative = inhibition [10] 0.924% | outcome [11]
active: Potency [8] 5.01 µM
16.4%: max response [10, 17]
9.27%: max response [10, 16]

N#Cc1ccc(CN2CCC3(CC2)CCN(C(=O)c2ccncc2)CC3)cc1
18.7%: max response [10, 17]
inactive: Potency [1] > 11.4 µM | activity change, negative = inhibition [2] 1.51% | Potency [3] | activity, negative = inhibition [4] -3.87% | Potency [5] > 46 µM | Potency [7] | Potency [9] | activity change, negative = inhibition [10] 1.92% | outcome [11]
active: Potency [14] 6.31 µM
15.7%: max response [10, 16]

COCC(=O)N1CCC2(CCCN(c3ncccn3)C2)CC1
9.8%: max response [10, 16]
inactive: Potency [1] > 11.4 µM | activity change, negative = inhibition [2] -5.71% | Potency [3] | activity, negative = inhibition [4] -7.69% | Potency [5] > 46 µM | Potency [6] | Potency [7] | activation [15] 11.9% | activity change, negative = inhibition [10] 7.95% | outcome [11]
21.8%: max response [10, 17]

O=C(Nc1ccccc1)N1CC[C@@]2(CCCN(C(=O)c3cc(C(F)(F)F)cc(C(F)(F)F)c3)C2)C1
active: Potency [3] 25.1 µM
-0.407%: max response [10, 16]
inactive: Potency [1] > 11.4 µM | activity change, negative = inhibition [2] -5.62% | activity, negative = inhibition [4] -6.2% | Potency [5] > 46 µM | Potency [6] | Potency [7] | Potency [9] | Potency [13] | activity change, negative = inhibition [10] 4.15% | outcome [11]
6.94%: max response [10, 17]

O=C(c1cccc(F)c1)N1CCC2(CC1)CN(c1ccncc1)C2
inactive: Potency [1] > 11.4 µM | activity change, negative = inhibition [2] -2.31% | Potency [3] | activity, negative = inhibition [4] 1.58% | Potency [5] > 46 µM | Potency [7] | activity change, negative = inhibition [10] -4.55% | outcome [11]
active: Potency [12] 5.01 µM | Potency [13] 3.16 µM
-26.4%: max response [10, 17]
-24.1%: max response [10, 16]

— PubChem BioAssay (NCATS)
